Assay results published in PubChem BioAssay AID1159580 (chemical genetic matrix, 2015).
Values joined by “and” are separate entries in the source; they are usually repeats but may differ in a detail not shown here. Equal values may be shown once. The campaign covered roughly 5,500 compounds. About 2,000 (36%) were called active. Inconclusive results (about 18%) are left out. Cut-off read from the data, not from the text of the source: active = normalized growth mostly below about 0.91 (no sharp cut-off); inconclusive = no clear call, values can overlap the other calls; inactive = mostly above about 0.92. The list shows a part of the results.

Experiment: chemical genetic growth profiling, strain panel (AID 1159580);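 note: tested at 20 µM; growth read once vehicle control cultures reached saturation at 30 °C; 1 = growth at the plate median or of vehicle wells; lower values mean less growth of the strain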
Settings: S. cerevisiae deletion strains, growth OD

Measured: normalized growth

C#C[C@]1(O)CCC2C3CCc4cc(O)ccc4C3CC[C@@]21C (some centres not stated)
inactive: locus YAL013W, strain DEP1, stronger effect = lower value 1 | locus YAL021C, strain ccr4, stronger effect = lower value 1.06 | locus YAL026C, strain drs2, stronger effect = lower value 0.951 | locus YAL030W, strain snc1, stronger effect = lower value 1.02 | locus YBL061C, strain skt5, stronger effect = lower value 0.998 | locus YBR021W, strain FUR4, stronger effect = lower value 0.94 | locus YBR023C, strain chs3, stronger effect = lower value 0.996 | locus YBR171W, strain sec66, stronger effect = lower value 1.02 | locus YBR229C, strain ROT2, stronger effect = lower value 1.02 | locus YBR231C, strain swc5, stronger effect = lower value 1 | locus YBR279W, strain paf1, stronger effect = lower value 1 | locus YCL011C, strain gbp2, stronger effect = lower value 1.01 | locus YCL016C, strain dcc1, stronger effect = lower value 0.988 | locus YCL029C, strain bik1, stronger effect = lower value 0.942 | locus YCL061C, strain MRC1, stronger effect = lower value 0.968 | locus YCL069W, strain vba3, stronger effect = lower value 1.02 | locus YCR088W, strain abp1, stronger effect = lower value 1.02 | locus YDL005C, strain med2, stronger effect = lower value 1.04 | locus YDL040C, strain nat1, stronger effect = lower value 1.03 | locus YDL074C, strain BRE1, stronger effect = lower value 0.833 | locus YDL101C, strain DUN1, stronger effect = lower value 0.989 | locus YDL185W, strain tfp1, stronger effect = lower value 1.02 | locus YDL192W, strain arf1, stronger effect = lower value 1.01 | locus YDR001C, strain nth1, stronger effect = lower value 1.04 | locus YDR069C, strain doa4, stronger effect = lower value 0.991 | locus YDR101C, strain arx1, stronger effect = lower value 0.956 | locus YDR159W, strain sac3, stronger effect = lower value 0.908 | locus YDR162C, strain NBP2, stronger effect = lower value 0.843 | locus YDR297W, strain sur2, stronger effect = lower value 1.01 | locus YDR318W, strain mcm21, stronger effect = lower value 0.945 | locus YDR334W, strain swr1, stronger effect = lower value 1.05 | locus YDR335W, strain msn5, stronger effect = lower value 0.959 | locus YDR388W, stronger effect = lower value 1.02 | locus YDR502C, strain sam2, stronger effect = lower value 0.93 | locus YEL003W, strain gim4, stronger effect = lower value 0.938 | locus YEL037C, strain rad23, stronger effect = lower value 1.02 | locus YEL061C, strain CIN8 (second series), stronger effect = lower value 1.03 | locus YEL061C, strain CIN8, stronger effect = lower value 1.04 | locus YER015W, strain faa2, stronger effect = lower value 1.01 | locus YER016W, strain bim1, stronger effect = lower value 0.934 | locus YER110C, stronger effect = lower value 1.03 | locus YER111C, strain swi4, stronger effect = lower value 1.06 | locus YER155C, strain BEM2 (second series), stronger effect = lower value 1.07 | locus YER155C, strain BEM2, stronger effect = lower value 1.06 | locus YER167W, strain BCK2, stronger effect = lower value 1 | locus YFR010W, strain ubp6, stronger effect = lower value 1.01 | locus YGL086W, strain mad1, stronger effect = lower value 0.951 | locus YGL167C, strain pmr1, stronger effect = lower value 1.02 | locus YGL173C, strain kem1, stronger effect = lower value 0.904 | locus YGL227W, strain vid30, stronger effect = lower value 1.05 | locus YGL240W, strain doc1, stronger effect = lower value 0.918 | locus YGL248W, strain PDE1, stronger effect = lower value 0.952 | locus YGL253W, strain hxk2, stronger effect = lower value 0.963 | locus YGR078C, strain PAC10, stronger effect = lower value 0.877 | locus YGR135W, strain pre9, stronger effect = lower value 0.949 | locus YHR027C, strain rpn1, stronger effect = lower value 0.981 | locus YHR030C, strain SLT2, stronger effect = lower value 1.02 and 0.96 | locus YHR079C, strain IRE1 (second series), stronger effect = lower value 0.979 | locus YHR079C, strain IRE1, stronger effect = lower value 0.968 | locus YHR094C, strain hxt1, stronger effect = lower value 1.03 | locus YHR129C, strain ARP1, stronger effect = lower value 0.993 | locus YHR142W, strain chs7, stronger effect = lower value 0.946 | locus YHR200W, strain rpn10, stronger effect = lower value 1.01 | locus YIL066C, strain RNR3, stronger effect = lower value 0.913 | locus YIL073C, strain SPO22, stronger effect = lower value 1.01 | locus YIL125W, strain kgd1, stronger effect = lower value 1 | locus YIR030C, strain dcg1, stronger effect = lower value 0.999 | locus YJL092W, strain hpr5, stronger effect = lower value 1.02 | locus YJL095W, strain BCK1 (second series), stronger effect = lower value 1 | locus YJL095W, strain BCK1, stronger effect = lower value 0.861 and 1 | locus YJL115W, strain asf1, stronger effect = lower value 1.05 | locus YJL129C, strain trk1, stronger effect = lower value 0.946 | locus YJL134W, strain LCB3, stronger effect = lower value 1.03 | locus YJL154C, strain vps35, stronger effect = lower value 1.05 | locus YJL164C, strain tpk1, stronger effect = lower value 0.952 | locus YJL166W, strain qcr8, stronger effect = lower value 0.973 | locus YJL168C, strain set2, stronger effect = lower value 1.02 | locus YJL187C, strain SWE1 (second series), stronger effect = lower value 0.931 | locus YJL187C, strain SWE1, stronger effect = lower value 1.02
active: locus YBR009C, strain hhf1, stronger effect = lower value 0.894 | locus YDL035C, strain GPR1, stronger effect = lower value 0.853 | locus YDR137W, strain rgp1, stronger effect = lower value 0.738 | locus YDR195W, strain ref2 1.25 [resistant] | locus YDR392W, strain spt3, stronger effect = lower value 0.617 | locus YGL078C, strain dbp3, stronger effect = lower value 0.904 | locus YGR252W, strain gcn5, stronger effect = lower value 0.653 | locus YHR013C, strain ard1, stronger effect = lower value 1.17 [resistant]
